{
  "source": "ChEMBL document CHEMBL2218924",
  "about": "“A broad activity screen in support of a chemogenomic map for kinase signalling research and drug discovery” (Biochem J, 2013)",
  "key": {"[1]": {"molecular_target": "T1, Ephrin type-B receptor 1 (Homo sapiens) (UniProt P54762)", "T1 sequence (whole entry)": "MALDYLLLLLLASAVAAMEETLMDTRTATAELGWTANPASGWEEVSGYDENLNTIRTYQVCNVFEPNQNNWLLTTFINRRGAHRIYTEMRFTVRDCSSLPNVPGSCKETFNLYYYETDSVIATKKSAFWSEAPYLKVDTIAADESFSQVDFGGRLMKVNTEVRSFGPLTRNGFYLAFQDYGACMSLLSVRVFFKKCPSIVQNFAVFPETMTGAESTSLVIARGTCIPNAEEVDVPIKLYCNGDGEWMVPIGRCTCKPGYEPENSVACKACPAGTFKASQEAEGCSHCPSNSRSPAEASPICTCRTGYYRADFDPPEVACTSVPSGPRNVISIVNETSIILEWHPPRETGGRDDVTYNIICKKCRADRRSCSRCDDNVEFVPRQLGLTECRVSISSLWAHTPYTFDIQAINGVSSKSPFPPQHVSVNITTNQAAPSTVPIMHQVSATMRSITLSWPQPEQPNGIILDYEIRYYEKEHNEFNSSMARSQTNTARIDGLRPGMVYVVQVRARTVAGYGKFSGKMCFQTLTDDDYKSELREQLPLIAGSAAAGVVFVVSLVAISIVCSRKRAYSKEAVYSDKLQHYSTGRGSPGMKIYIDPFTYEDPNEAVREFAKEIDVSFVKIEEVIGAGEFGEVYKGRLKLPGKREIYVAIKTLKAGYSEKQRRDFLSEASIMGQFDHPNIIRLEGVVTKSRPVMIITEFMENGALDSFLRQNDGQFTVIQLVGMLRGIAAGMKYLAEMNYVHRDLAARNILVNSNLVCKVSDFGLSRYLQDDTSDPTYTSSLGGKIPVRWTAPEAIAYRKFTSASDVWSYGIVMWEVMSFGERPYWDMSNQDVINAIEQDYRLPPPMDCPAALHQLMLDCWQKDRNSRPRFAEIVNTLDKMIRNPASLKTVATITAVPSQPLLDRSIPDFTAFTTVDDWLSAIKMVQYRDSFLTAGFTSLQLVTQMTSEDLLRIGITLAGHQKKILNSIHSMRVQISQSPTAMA", "conditions": "at 10 µM; call rule not given here"}, "[2]": {"molecular_target": "T2, Ephrin type-B receptor 2 (Homo sapiens) (UniProt P29323)", "T2 sequence (whole entry)": "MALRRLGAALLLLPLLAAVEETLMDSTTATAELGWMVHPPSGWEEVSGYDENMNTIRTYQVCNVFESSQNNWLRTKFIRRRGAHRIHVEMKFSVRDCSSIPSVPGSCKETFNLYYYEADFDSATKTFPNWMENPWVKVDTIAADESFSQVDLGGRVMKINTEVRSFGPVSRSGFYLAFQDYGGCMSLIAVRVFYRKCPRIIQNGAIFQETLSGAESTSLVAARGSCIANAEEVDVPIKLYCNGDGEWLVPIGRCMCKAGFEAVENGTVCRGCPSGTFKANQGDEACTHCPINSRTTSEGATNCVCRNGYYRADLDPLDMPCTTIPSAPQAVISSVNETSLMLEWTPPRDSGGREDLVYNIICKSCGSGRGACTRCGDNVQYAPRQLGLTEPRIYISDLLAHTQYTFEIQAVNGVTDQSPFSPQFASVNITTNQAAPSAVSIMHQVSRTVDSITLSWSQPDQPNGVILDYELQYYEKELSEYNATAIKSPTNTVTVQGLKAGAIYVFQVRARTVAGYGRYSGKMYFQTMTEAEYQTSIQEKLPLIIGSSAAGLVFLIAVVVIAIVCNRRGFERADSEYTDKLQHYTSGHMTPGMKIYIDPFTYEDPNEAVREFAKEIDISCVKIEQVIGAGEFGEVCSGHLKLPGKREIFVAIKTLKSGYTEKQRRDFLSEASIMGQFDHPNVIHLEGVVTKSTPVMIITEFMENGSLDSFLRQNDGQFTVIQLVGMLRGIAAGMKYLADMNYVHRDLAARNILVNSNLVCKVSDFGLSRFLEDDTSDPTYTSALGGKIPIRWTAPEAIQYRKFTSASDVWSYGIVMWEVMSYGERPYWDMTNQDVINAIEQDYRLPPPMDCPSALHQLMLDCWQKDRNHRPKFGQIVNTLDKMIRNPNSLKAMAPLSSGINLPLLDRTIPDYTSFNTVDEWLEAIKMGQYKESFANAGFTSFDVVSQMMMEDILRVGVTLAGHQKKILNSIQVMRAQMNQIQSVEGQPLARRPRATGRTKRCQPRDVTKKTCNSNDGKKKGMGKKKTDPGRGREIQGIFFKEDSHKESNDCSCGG", "conditions": "at 1 µM"}, "[3]": {"molecular_target": "T2, Ephrin type-B receptor 2 (Homo sapiens)", "conditions": "at 10 µM"}, "[4]": {"molecular_target": "T3, Ephrin type-B receptor 3 (Homo sapiens) (UniProt P54753)", "T3 sequence (whole entry)": "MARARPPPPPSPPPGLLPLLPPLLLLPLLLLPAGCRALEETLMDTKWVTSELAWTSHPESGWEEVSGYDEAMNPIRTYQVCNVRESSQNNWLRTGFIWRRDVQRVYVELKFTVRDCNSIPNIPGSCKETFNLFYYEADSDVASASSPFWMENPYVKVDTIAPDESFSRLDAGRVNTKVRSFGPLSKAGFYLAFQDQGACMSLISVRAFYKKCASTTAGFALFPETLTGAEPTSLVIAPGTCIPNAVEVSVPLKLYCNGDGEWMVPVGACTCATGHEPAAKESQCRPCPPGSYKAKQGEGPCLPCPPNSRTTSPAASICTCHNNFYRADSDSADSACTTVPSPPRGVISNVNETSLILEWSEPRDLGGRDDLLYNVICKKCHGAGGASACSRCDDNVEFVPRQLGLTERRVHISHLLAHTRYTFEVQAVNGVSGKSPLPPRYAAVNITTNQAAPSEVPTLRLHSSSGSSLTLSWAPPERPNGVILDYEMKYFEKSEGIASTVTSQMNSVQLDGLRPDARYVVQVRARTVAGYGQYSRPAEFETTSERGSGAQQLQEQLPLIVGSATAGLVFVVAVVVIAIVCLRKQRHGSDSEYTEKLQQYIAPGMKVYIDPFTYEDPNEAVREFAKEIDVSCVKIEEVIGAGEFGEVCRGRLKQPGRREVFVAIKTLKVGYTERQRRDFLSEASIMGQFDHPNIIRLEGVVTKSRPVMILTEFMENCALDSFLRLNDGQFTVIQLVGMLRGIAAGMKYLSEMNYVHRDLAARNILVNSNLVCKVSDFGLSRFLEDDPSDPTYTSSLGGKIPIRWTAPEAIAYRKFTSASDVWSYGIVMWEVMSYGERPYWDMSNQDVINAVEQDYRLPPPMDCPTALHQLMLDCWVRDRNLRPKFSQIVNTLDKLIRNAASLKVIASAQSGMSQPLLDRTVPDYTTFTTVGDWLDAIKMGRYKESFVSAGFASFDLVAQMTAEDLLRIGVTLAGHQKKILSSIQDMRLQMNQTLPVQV", "conditions": "at 1 µM"}, "[5]": {"molecular_target": "T3, Ephrin type-B receptor 3 (Homo sapiens)", "conditions": "at 10 µM"}, "[6]": {"molecular_target": "T4, Ephrin type-B receptor 4 (Homo sapiens) (UniProt P54760)", "T4 sequence (whole entry)": "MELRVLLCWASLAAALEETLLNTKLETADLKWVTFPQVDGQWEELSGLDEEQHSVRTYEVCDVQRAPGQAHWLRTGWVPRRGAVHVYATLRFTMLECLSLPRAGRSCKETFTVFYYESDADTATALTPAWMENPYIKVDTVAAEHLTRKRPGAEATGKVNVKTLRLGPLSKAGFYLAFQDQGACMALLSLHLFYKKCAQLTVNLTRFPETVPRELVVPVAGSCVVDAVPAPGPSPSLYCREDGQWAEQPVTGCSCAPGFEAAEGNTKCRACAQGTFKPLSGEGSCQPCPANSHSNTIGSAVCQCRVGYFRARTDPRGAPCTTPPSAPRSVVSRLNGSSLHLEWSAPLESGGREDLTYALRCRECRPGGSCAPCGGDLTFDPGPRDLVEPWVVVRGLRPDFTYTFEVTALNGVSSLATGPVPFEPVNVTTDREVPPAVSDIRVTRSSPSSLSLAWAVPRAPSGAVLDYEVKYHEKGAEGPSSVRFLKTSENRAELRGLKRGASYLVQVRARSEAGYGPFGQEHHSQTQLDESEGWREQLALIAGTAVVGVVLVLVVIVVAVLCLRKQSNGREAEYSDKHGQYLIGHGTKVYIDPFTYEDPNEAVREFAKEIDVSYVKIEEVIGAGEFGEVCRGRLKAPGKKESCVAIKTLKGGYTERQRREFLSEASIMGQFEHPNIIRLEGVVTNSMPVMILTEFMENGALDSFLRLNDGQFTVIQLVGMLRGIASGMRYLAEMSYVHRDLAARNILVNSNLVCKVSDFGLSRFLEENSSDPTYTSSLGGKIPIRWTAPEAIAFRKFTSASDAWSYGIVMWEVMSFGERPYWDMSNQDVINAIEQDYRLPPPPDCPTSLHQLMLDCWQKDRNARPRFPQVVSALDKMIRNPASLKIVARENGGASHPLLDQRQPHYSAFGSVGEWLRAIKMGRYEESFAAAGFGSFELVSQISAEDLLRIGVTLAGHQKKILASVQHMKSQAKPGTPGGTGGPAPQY", "conditions": "at 1 µM"}, "[7]": {"molecular_target": "T4, Ephrin type-B receptor 4 (Homo sapiens)", "conditions": "at 10 µM"}, "[8]": {"molecular_target": "Receptor tyrosine-protein kinase erbB-4 (Homo sapiens) (UniProt Q15303)", "sequence (Q15303 whole entry)": "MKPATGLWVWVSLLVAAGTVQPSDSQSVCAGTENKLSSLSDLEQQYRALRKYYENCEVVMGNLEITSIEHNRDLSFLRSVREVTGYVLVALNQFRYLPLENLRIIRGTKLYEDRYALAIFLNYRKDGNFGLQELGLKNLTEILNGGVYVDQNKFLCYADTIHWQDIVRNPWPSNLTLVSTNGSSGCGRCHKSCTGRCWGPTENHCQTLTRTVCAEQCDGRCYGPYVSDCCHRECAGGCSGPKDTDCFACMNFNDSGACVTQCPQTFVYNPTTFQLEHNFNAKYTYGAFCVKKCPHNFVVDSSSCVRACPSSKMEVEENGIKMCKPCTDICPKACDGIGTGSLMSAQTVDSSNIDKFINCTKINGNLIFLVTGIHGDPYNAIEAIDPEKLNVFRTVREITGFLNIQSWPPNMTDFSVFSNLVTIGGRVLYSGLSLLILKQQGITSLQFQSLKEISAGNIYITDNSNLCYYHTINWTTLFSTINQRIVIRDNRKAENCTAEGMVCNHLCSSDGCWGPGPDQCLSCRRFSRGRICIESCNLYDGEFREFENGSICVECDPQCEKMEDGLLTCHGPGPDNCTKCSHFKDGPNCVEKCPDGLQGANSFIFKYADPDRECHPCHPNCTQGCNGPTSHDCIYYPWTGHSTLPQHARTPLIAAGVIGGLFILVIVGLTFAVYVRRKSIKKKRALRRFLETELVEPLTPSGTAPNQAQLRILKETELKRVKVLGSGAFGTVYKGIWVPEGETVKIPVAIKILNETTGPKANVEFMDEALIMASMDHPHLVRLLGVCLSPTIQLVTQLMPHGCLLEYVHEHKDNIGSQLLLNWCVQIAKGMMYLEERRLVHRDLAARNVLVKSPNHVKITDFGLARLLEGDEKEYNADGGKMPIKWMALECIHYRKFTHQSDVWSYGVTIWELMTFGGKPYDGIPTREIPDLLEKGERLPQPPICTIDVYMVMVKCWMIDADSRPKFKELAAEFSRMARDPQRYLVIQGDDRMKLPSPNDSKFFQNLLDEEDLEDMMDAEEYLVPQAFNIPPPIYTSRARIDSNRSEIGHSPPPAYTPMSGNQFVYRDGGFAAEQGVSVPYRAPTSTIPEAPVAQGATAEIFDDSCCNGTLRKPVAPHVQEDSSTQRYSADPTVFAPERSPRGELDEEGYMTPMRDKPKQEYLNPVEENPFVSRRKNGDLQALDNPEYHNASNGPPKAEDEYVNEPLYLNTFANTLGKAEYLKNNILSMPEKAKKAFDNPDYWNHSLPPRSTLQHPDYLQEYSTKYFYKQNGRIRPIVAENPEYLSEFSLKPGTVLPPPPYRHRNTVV", "conditions": "at 1 µM"}, "[9]": {"molecular_target": "Receptor tyrosine-protein kinase erbB-4 (Homo sapiens) (UniProt Q15303)", "conditions": "at 10 µM"}, "[10]": {"molecular_target": "Focal adhesion kinase 1 (Homo sapiens) (UniProt Q05397)", "sequence (Q05397 2-1052 limits assumed)": "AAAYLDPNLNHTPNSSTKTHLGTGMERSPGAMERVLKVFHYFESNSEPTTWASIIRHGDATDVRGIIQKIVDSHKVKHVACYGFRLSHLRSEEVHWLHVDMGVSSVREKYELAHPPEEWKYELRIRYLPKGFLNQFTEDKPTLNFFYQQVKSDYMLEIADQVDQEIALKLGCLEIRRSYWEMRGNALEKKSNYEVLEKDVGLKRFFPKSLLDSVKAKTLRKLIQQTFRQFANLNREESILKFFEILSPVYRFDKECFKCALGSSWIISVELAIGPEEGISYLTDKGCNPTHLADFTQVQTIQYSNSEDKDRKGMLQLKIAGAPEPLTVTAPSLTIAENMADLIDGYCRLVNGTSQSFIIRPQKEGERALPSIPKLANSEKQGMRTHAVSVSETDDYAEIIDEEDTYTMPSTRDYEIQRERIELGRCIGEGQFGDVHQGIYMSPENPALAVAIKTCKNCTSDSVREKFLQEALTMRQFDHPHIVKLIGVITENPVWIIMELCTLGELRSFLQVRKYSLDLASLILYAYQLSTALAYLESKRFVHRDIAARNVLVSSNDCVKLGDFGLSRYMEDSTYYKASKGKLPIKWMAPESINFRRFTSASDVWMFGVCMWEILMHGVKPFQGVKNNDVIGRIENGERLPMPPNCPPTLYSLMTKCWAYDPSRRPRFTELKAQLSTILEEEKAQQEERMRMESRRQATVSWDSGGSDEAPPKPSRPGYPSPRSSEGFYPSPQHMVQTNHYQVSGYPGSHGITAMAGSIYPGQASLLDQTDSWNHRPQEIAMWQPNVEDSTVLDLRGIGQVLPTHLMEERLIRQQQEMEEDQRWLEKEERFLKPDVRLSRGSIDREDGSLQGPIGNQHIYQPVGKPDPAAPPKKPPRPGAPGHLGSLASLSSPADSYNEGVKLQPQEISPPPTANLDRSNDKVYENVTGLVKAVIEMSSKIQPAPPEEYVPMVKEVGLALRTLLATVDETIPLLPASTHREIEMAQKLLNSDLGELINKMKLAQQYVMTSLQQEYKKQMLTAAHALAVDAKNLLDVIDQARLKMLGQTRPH", "conditions": "at 1 µM"}},
  "data": [
    {"smiles": "N#C/C(=C(\\N)Sc1ccc(N)cc1)c1ccccc1C(F)(F)F", "values": [
      {"measurement": "residual activity", "setting": "[1]", "result": 95, "unit": "%"},
      {"measurement": "residual activity", "setting": "[2]", "result": 108, "unit": "%"},
      {"measurement": "residual activity", "setting": "[3]", "result": 110, "unit": "%"},
      {"measurement": "residual activity", "setting": "[4]", "result": "105% (inactive)"},
      {"measurement": "residual activity", "setting": "[5]", "result": 109, "unit": "%"},
      {"measurement": "residual activity", "setting": "[6]", "result": 93, "unit": "%"},
      {"measurement": "residual activity", "setting": "[7]", "result": 92, "unit": "%"},
      {"measurement": "residual activity", "setting": "[8]", "result": 96, "unit": "%"},
      {"measurement": "residual activity", "setting": "[9]", "result": 104, "unit": "%"},
      {"measurement": "residual activity", "setting": "[10]", "result": 99, "unit": "%"}
    ]}
  ]
}
